# According to the supplement of paper PMC10105736:
# A number with no mark means an inactive call.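 Rule for the calls: active = MAPPIT score above the 99th percentile of random reference set scores in the same batch; inactive = at or below it.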
# Tests used:
# Experiment in all cases: MAPPIT interaction score (arbitrary units); higher = stronger binary interaction signal, active = hit call of the paper
# [1] = target: grp; conditions: MAPPIT configuration: N-N; pair source set: DPIM
# [2] = target: gsb-n; conditions: MAPPIT configuration: N-N; pair source set: Finley_Y2H
# [3] = target: fz; conditions: MAPPIT configuration: N-C; pair source set: Lit-BM-16
# [4] = target: glob1; conditions: MAPPIT configuration: N-N
# [5] = target: fwe; conditions: MAPPIT configuration: N-C; pair source set: screen_4
# [6] = target: fon; conditions: MAPPIT configuration: N-N; pair source set: Finley_Y2H
# [7] = target: flw; conditions: pair source set: Lit-BM-16
# [8] = target: gukh; conditions: MAPPIT configuration: N-C; pair source set: Lit-BM-16
# [9] = target: mRpL39; conditions: MAPPIT configuration: N-N; pair source set: DPIM
# [10] = target: gus; conditions: MAPPIT configuration: N-N; pair source set: Finley_Y2H
# 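Note: HEK293T cells with Epo stimulation, STAT-responsive firefly luciferase reporter, fold induction versus unstimulated cells divided by the larger fold induction of two negative controls lacking either bait or prey.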
binder,measurement,setting,value
CG6724 (protein) MDVDNGEGQVQVHLKTKQEHYAVPDVPYAIDGTVTTVELNTFVNALLRQKDGSSDTDFDFLVFDEYLRGRLCDHLREKAISFEDAIEIEYVERFPAPEPQDCLLHDDWVSAVKARGKWILSGCYDNTLNLWTNKGKHILTISGHTAPIKAVDWISLDEETGRFVSTSQDQTAMLWQWNVGSNSVECVSVCKGHERGVDSVSVSPDGLRFATGSWDTMLKVWSAELDDAVEGSSKRMKESGVRTPKITLQGHRESVSAVQWMDATTLLTGSWDHTLKVWDLSLEGIKTEISTNKSIFDASYSKLNRLILTASADKNLRLYDPRTNQGSVVRNTYLGHNAWVQTVMWSTTEEFLFVSGAYDNQNKLWDCRSPKAPLYDLLGHGEKVLDIDWSNPKYIVSGGVDNTVRVFKSRKALAEEAETK,MAPPIT interaction score,[1],0.11
slp2 (protein) MVKIEEGLPSSEISAHSLHFQHHHHPLPPTTHHSALQSPHPVGLNLTNLMKMARTPHLKSSFSINSILPETVEHHDEDEEEDVEKKSPAKFPPNHNNNNLNTTNWGSPEDHEAESDPESDLDVTSMSPAPVANPNESDPDEVDEEFVEEDIECDGETTDGDAENKSNDGKPVKDKKGNEKPPYSYNALIMMAIRQSSEKRLTLNGIYEYIMTNHPYYRDNKQGWQNSIRHNLSLNKCFVKVPRHYDDPGKGNYWMLDPSAEDVFIGGSTGKLRRRTTAASRSRLAAFKRSLIGPMFPGLAAYPQFGQFLTYPPTAPSLLASMYQRYNPFAPKGGPGHPGLPPGLPGLPGPPGPQGPPGPPPPPFVAPPTSSELYQRLQYQQLLHQHAAAAALAAHQRQLSVAAASAASQPPPTHHHPHLAVGQAPLSPGGDSPGPSPQPLHKPVTVVSRNS,MAPPIT interaction score,[2],-0.371
Patj (protein) MHLSADISSALQQIEAVKKGIDESDDPKLQMQTAESLSTILGILQDPVFRTIVHVQDSLSELNAQLAQHPSMLPNDFDIDVAGNLVLSLNGGEVMYDFDEQRSSSHSHSAPGSPDKSGGVGEEPRPQSQNSKGAGVADLYATDYAQIQAIELVNDGTGLGFGIIGARNSGVIVKTILPGGVADKDGRLRSGDHILQIGDVNLHEMVSEQVAAVLRQSGTHVRLVVARPVEQSVPTPQYALEPGTAVVPTRVLVDPAELERYLISTGYPEIFGESSTASTPQTTTEDDRFVYRGETSMLIDPNIDLEELLALPETEKLQVELKKDANGLGITIAGYVCEKEELSGIFVKSVSPGSAADLSGRIRVNDRIIEVDGQSLQGYSNHQAVELLKKSGQVVNLRLERYLRGPKFEQLQQAIAANDKLPSSAPGTPSRAPMPTPVATTSSATTTPSRSITRELEEEALPAPEAFMTTPPSVTTMTTTTLSSFGAGKQLVAVRDSLDGSTKIIPTEVVPLADKTEAKNSGVITRHKYYTDPELSDDAETEIIRKWQKIVGSDVEVIVAQIKKFAVGGLGISLEGTVDVEGGREVRPHHYIRSILPDGPVGVNGVLRSGDELLEVNGERLLGMNHLEVVAILKELPLDVRMVCGRNRNSSLLPFSDDTLKKLSNNFENLLPATDRLVKAKSDGSLATAGSVADGDSVAAAAASFSKLKSRSLEPLTGLAMWSSQPQIIELVKGDRGLGFSILDYQDPLDPNDTLIVIRSLVPGGVAQLDGRLIPGDRLLFVNSINLENASLDQAVQALKGASKGVVRIGVAKPLPMTDNSLKACSNASTTSEETLDAQPSPPALPTVAPPAMPPSASMGAEPDLIPDWRN,MAPPIT interaction score,[3],2.4
eIF2gamma (protein) MATAEAQIGVNRNLQKQDLSNLDVSKLTPLSPEVISRQATINIGTIGHVAHGKSTVVKAISGVQTVRFKNELERNITIKLGYANAKIYKCDNPKCPRPASFVSDASSKDDSLPCTRLNCSGNFRLVRHVSFVDCPGHDILMATMLNGAAVMDAALLLIAGNESCPQPQTSEHLAAIEIMKLKQILILQNKIDLIKESQAKEQYEEITKFVQGTVAEGAPIIPISAQLKYNIDVLCEYIVNKIPVPPRDFNAPPRLIVIRSFDVNKPGCEVADLKGGVAGGSILSGVLKVGQEIEVRPGVVTKDSDGNITCRPIFSRIVSLFAEQNELQYAVPGGLIGVGTKIDPTLCRADRLVGQVLGAVGQLPDIYQELEISYYLLRRLLGVRTDGDKKGARVEKLQKNEILLVNIGSLSTGGRISATKGDLAKIVLTTPVCTEKGEKIALSRRVENHWRLIGWGQIFGGKTITPVLDSQVAKK,MAPPIT interaction score,[4]; pair source set: RRS,0.425
Arl8 (protein) MLALINRILEWFKSIFWKEEMELTLVGLQFSGKTTFVNVIASGQFAEDMIPTVGFNMRKITRGNVTIKVWDIGGQPRFRSMWERYCRGVNAIVYMVDAADLDKLEASRNELHSLLDKPQLAGIPVLVLGNKRDLPGALDETGLIERMNLSSIQDREICCYSISCKEKDNIDITLQWLIQHSKSQSR,MAPPIT interaction score,[5],3.21
Slh (protein) MLTLRERQINAIKQMLNLNSQQPKALAAEPVWKILIYDRVGQDIISPIISIKELRELGVTLHVQLHSDRDSIPDVPAIYFCLPTDENLDRIQQDFSSGLYDVYHLNFLAPITRSKIENLAAAALHAGCVANIHRVYDQYVNFISLEDDFFILKHQQSDQLSYYAINRANTRDEEMEALMDSIVDSLFALFVTLGNVPIIRCPRNSAAEMVARKLEKKLRENLWDARANLFHMDATQAGGGVFSFQRPVLLLLDRNMDLATPLHHTWSYQALVHDVLDLGLNLVYVEDETASAGARKKPKACDLDRNDRFWMTHKGSPFPTVAEAIQEELESYRNSEEEIKRLKTSMGIEGESDIAFSLVNDTTARLTNAVNSLPQLMEKKRLIDMHTKIATAILNFIKARRLDSFFEIEEKVMSKQTLDRPLLDLLRDGEFGQAEDKLRLYIIYFICAQQLPESEQERLKEALQAAGCDLTALAYVQRWKGIMNRSPSISQATQYEGGGTKTVSMFTKLVSQGSSFVMEGVKNLVVKRHNLPVTKITEQVMECRSNAETDDYLYLDPKLLKGGEVLPKNRAPFQDAVVFMVGGGNYIEYQNLVDFIKQKQTSNVQRRIIYGASTLTNARQFLKELSALGGEIQSPTATS,MAPPIT interaction score,[6],-0.252
Nop17l (protein) MSASRSRNKQSKLCDDERLDISRDEFNRFQEAFGKEEFRKLFFDYVDEIQDPENRKIYESEITQLEKERGVEVRFIHPKPGFVIKTALDGELKCFINIASCEEIQRPKNEVATDPSSGSRGLSWSIPMAQTTSRDDFDAKNNHCKVFDVVFHPDALHLAMRNKQFRQCLIDTALDAIEREYKVSLDRANLKFPKLDYKGIPRPTVIRKMADNPTAEEQEPHPLAHMFPTKPPAPGKQEPRVLPMKTKPSPVPEFTVPRYTIKHSHDVDLSEYTDELDAKLHVTVPRSLVVEIELPLLRSTAECQLDVTSKSIYLFSERQGAKYRLKLDLPFIVDDKAGRARFDTDMRRLSITLPVVRKSIQEQAQMHETLRHFSREDSGVELHSNSESPVEEDPDGELSDSKADISETSSPSVAPANSPFLKSSVHYQLPSKFDCNVLDNVMAFVLHVPNVQPDSIEQLREQRSLHLKFATIGSGYYPTHYAFYVELSAEHEDSSIESAEAEAWDNNVVLKLCLNSQSETPASYLAGLDATELKEYPVHGQYHVKSKGKVNAKKDNAPLDVKFERNQEGHALKVTIRPGTKEEEEDKENQDQEPESDQQQQQQVQNKKPGKKQRKKNKKERSLSESACADMILQEPLAKTNELQPRATFKLPPQRKQRSYSECNDSTGRSHRGILKRFSRYGPRPSMSDSWSSIDDSSSYSCSVDASGTSLFSQSFGGIPEEDRSDAGLSESCKKTVRFNDHIMKQVFRLDSSILGQRKKNQKRRDLKLRAQQRRLSEGDSVDYEETRGSALKQEENPSRNCNDSGLDLTGAAGAHSNNNESDAKNTMMFEMDD,MAPPIT interaction score,[7]; MAPPIT configuration: N-C,3.31
same,MAPPIT interaction score,[7]; MAPPIT configuration: N-N,0.884
dlg1 (protein) MPVKKQEAHRALELLEDYHARLSEPQDRALRIAIERVIRIFKSRLFQALLDIQEFYELTLLDDSKSIQQKTAETLQIATKWEKDGQAVKIADFIKSSNLNRNCAYEFNNDASSNQTNQSALNQNPIANNVSAQAQAEALSRTFKSELEEILNQRMRIESDTENAKEPTVEQQQKQQQAQQRSSRSPQQQNPQQQQGSKSRSGSQTVNGDDSWLYEDIQLERGNSGLGFSIAGGTDNPHIGTDTSIYITKLISGGAAAADGRLSINDIIVSVNDVSVVDVPHASAVDALKKAGNVVKLHVKRKRGTATTPAAGSAAGDARDSAASGPKVIEIDLVKGGKGLGFSIAGGIGNQHIPGDNGIYVTKLMDGGAAQVDGRLSIGDKLIAVRTNGSEKNLENVTHELAVATLKSITDKVTLIIGKTQHLTTSASGGGGGGLSSGQQLSQSQSQLATSQSQSQVHQQQHATPMVNSQSTEPGSRYASTNVLAAVPPGTPRAVSTEDITREPRTITIQKGPQGLGFNIVGGEDGQGIYVSFILAGGPADLGSELKRGDQLLSVNNVNLTHATHEEAAQALKTSGGVVTLLAQYRPEEYNRFEARIQELKQQAALGAGGSGTLLRTTQKRSLYVRALFDYDPNRDDGLPSRGLPFKHGDILHVTNASDDEWWQARRVLGDNEDEQIGIVPSKRRWERKMRARDRSVKFQGHAAANNNLDKQSTLDRKKKNFTFSRKFPFMKSRDEKNEDGSDQEPFMLCYTQDDANAEGASEENVLSYEAVQRLSINYTRPVIILGPLKDRINDDLISEYPDKFGSCVPHTTRPKREYEVDGRDYHFVSSREQMERDIQNHLFIEAGQYNDNLYGTSVASVREVAEKGKHCILDVSGNAIKRLQVAQLYPVAVFIKPKSVDSVMEMNRRMTEEQAKKTYERAIKMEQEFGEYFTGVVQGDTIEEIYSKVKSMIWSQSGPTIWVPSKESL,MAPPIT interaction score,[8],1.68
same,MAPPIT interaction score,[9],0.743
Sirt2 (protein) MDKVRRFFANTLHLGGSSDAKEEVKVEKVIPDLSFDGFAEHWRVHGFRKIVTMVGAGISTSAGIPDFRSPGSGLYSNLKKYELPHPTAIFDLDYFEKNPAPFFALAKELYPGSFIPTPAHYFIRLLNDKGLLQRHYTQNIDTLDRLTGLPEDKIIEAHGSFHTNHCIKCRKEYDMDWMKAEIFADRLPKCQKCQGVVKPDIVFFGENLPKRFYSSPEEDFQDCDLLIIMGTSLEVQPFASLVWRPGPRCIRLLINRDAVGQASCVLFMDPNTRSLLFDKPNNTRDVAFLGDCDAGVMALAKALGWDQELQQLITSERKKLSGSQNSEELQQGKEKPQSDPDKMTSGDRDKKDASL,MAPPIT interaction score,[10],-0.0617
MED6 (protein) MASRQMTNDHLRLSWHDTQMMATLSPQTVMDYFCRKSNPFYDHMCNNETVRMQRLGPEHLHNMIGLEYILLHVAEPILYVIRKQHRHNPSEATPIADYYIIGGTVYKAPDLANVINSRILNTVVNLQSAFEEASSYARYHPNKGYTWDFSSNKVFSDRSKSDKKDANSAKDENSGTLFQKQRVDMLLAELLRKFPPPIPPMLQNLQQPPPAGDDLNTARNASEMNNATGPLDIKTEGVDMKPPPEKKSK,MAPPIT interaction score,[4]; pair source set: Lit-BS-16,-0.386
